Data taken from PubChem BioAssay (NCATS).
“And” between values parts separate entries of the source, which are not always exact repeats. Equal values may be shown once. Inconclusive results are not listed. Where a call stands in place of a potency, no number is given. The source made the active and inactive calls. Unless noted, the call rests on the fitted dose curve; in most records, active means well fitted curve in the direction sought with a large enough effect; inconclusive means small, poorly fitted or top-dose-only effect, or another doubt; inactive means no such curve, though single readings can be large; an effect the other way counts as inactive or inconclusive. Where a SMILES comes first, the peptide text is derived from it. Bridges are numbered along the chain shown (N, C = ends). [ ]: non-standard residue; d: D form. The star is where a group is joined. X2 = CC[C@H](C)CCCCC(=O)*; Dab = NCC[C@H](N)C(=O)O

How the values were obtained:
[1] = qHTS Assay for Identifying Gametocytocidal Compounds (AID 743244); further: potency means the concentration at half of the fitted maximal effect;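 on max response: actives lower the fluorescent signal which means gametocytes are killed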; settings: P. falciparum 3D7 stage III-V gametocytes, alamarBlue, 72 h; max response: stronger effect = lower value
Outline: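 Stage III–V gametocytes of P. falciparum 3D7 were seeded at 20,000 cells/well onto pre-dispensed compounds. After 72 h, 37 °C, 5% CO2, alamarBlue was added for another 24 h.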

[2] = qHTS assay to identify small molecule inhibitors of chordoma cells - UCH-1 (AID 1259355); further: nearly all actives have a fitted effect of over 55% in size
Outline: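 A 48hr growth-inhibition format: each drug tested at 15 concentrations together with added auranofin, camptothecin, doxorubicin, rubitecan and topotecan, with cell viability quantified as CellTiter-Glo luminescence.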

[3] = qHTS assay to identify small molecule inhibitors of chordoma cells - UCH-2 (AID 1259356)
[4] = P-glycoprotein substrates identified in KB-8-5-11 adenocarcinoma cell line, qHTS therapeutic library screen (AID 1346987); settings: outcome: dose series up to 44.5 µM unless noted; further: nearly all actives have a fitted effect of over 65% in size; further: potency means the concentration at half of the fitted maximal effect
Outline: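 Luminescence from CellTiter-Glo, read 5 min after addition, quantified survival of KB-8-5-11 (P-gp-overexpressing) cells exposed to compounds for 72 h. AC50 was derived from concentration-response curves.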

[5] = qHTS profiling for inhibitors of Plasmodium falciparum (3D7) proliferation (AID 743322; call rule not given here;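 further: infected erythrocytes exposed to compound for 72 h before lysis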); settings: P. falciparum 3D7 proliferation; at 28.7 µM (top of the series) unless noted
Outline: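 Parasite DNA was quantified by SYBR Green I fluorescence (ex 485, em 535 nm) after overnight lysis in saponin/Triton buffer at room temperature. Cultures at 0.3% parasitemia and 2.5% hematocrit were first exposed to compound for 72 h at 37 C; signals were normalised to artemisinin (0.29 uM) and vehicle wells.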

[6] = qHTS profiling for inhibitors of Plasmodium falciparum (DD2) proliferation (AID 743323; call rule not given here); settings: lower = more inhibition; at 28.7 µM (top of the series) unless noted
Outline: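 Parasite proliferation measured via DNA-dye fluorescence, as uninfected erythrocytes lack DNA. Cultures at 0.3% parasitemia and 2.5% hematocrit incubated 72 h with compound; signal scaled between vehicle and 0.29 uM artemisinin wells.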

[7] = qHTS profiling for inhibitors of Plasmodium falciparum (HB3) proliferation (AID 743324); settings: Plasmodium falciparum HB3 blood-stage proliferation; at 28.7 µM (top of the series) unless noted
Outline: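 SYBR Green fluorescence (485 ex/535 em) of lysed cultures, incubated overnight at room temperature in the dark, quantifies parasite DNA. Infected erythrocytes at 0.3% parasitemia and 2.5% hematocrit were exposed 72 h; values normalized to DMSO and 0.29 uM artemisinin controls.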

## CCC(C)[C@@H](N)C(=O)O (stereo partly specified)
[1]
  max response: -1.27% (inactive)
[2]
  Potency: inactive
[3]
  Potency: inactive
[4]
  Potency: inactive

## O=C1CCC(=O)N1CO
[1]
  max response: -5.34% (inactive)
[2]
  Potency: inactive
[3]
  Potency: inactive
[4]
  Potency: inactive

## CO/N=C(\C(=O)N[C@@H]1C(=O)N2C(C(=O)O)=C(CSc3nc(C)c(CC(=O)O)s3)CS[C@H]12)c1csc(N)n1
[1]
  max response: 4.68% (inactive)
[2]
  Potency: inactive
[3]
  Potency: inactive
[4]
  Potency: inactive

## CC(=C\c1ccccc1)/C=C1/SC(=S)N(CC(=O)O)C1=O
[1]
  max response: 8.93% (inactive)
[2]
  Potency: inactive
[3]
  Potency: inactive
[4]
  Potency: inactive

## CC[C@@H]1/C=C(\C)C[C@H](C)C[C@H](OC)[C@H]2O[C@@](O)(C(=O)C(=O)N3CCCC[C@H]3C(=O)O[C@H](/C(C)=C/[C@@H]3CC[C@@H](Cl)[C@H](OC)C3)[C@H](C)[C@@H](O)CC1=O)[C@H](C)C[C@@H]2OC
[1]
  max response: -7.71% (inactive)
[2]
  Potency: inactive
[3]
  Potency: inactive
[4]
  Potency: inactive

## Cc1cc(-c2ccc(N=Nc3ccc4c(S(=O)(=O)O)cc(S(=O)(=O)O)c(N)c4c3O)c(C)c2)ccc1N=Nc1ccc2c(S(=O)(=O)O)cc(S(=O)(=O)O)c(N)c2c1O
[1]
  max response: 18.4% (inactive) and 0.953% (inactive)
[2]
  Potency: inactive
[3]
  Potency: inactive
[4]
  Potency: 6.51 µM (active)

## Cc1cc(C)c(NC(=O)C[C@H](CC(=O)O)c2cccc3ccccc23)c(C(=O)N2CCC3(CCCC3)CC2)c1
[1]
  max response: -8.09% (inactive)
[2]
  activity, negative = inhibition: -1.62% [at 1.88 µM] (inactive)
[3]
  Potency: inactive
[4]
  Potency: inactive

## CC(C)(CO)[C@@H](O)C(=O)NCCCC(=O)O
[1]
  max response: -4.37% (inactive)
[2]
  Potency: inactive
[3]
  Potency: inactive
[4]
  Potency: inactive

## O=C1c2ccccc2CN2C(=O)c3ccccc3CN12
[1]
  max response: 10.5% (inactive)
[2]
  Potency: inactive
[3]
  Potency: inactive
[4]
  Potency: inactive

## CN[C@@H]1[C@@H](O)[C@@H](O[C@@H]2[C@@H](O)[C@H](O[C@H]3O[C@H](CN)[C@@H](O)[C@H](O)[C@H]3O)[C@@H](N)C[C@H]2NC(=O)C(O)CN)OC[C@]1(C)O (stereo partly specified)
[1]
  max response: 16.8% (inactive)
[2]
  Potency: inactive
[3]
  Potency: inactive
[4]
  Potency: inactive

## CC(=O)O[C@@H]1CC2CCC1(C)C2(C)C (stereo partly specified)
[1]
  max response: 7.45% (inactive)
[2]
  Potency: inactive
[3]
  Potency: inactive
[4]
  Potency: inactive

## CN1CCN(C(c2ccccc2)c2ccc(Cl)cc2)CC1 (stereo unspecified)
[1]
  max response: 1.98% (inactive)
[2]
  Potency: inactive
[3]
  Potency: inactive
[4]
  Potency: inactive

## O=C1NCCN1c1ncc([N+](=O)[O-])s1
[1]
  max response: -6.09% (inactive)
[2]
  Potency: inactive
[3]
  Potency: inactive
[4]
  Potency: inactive

## CC(C)(COP(=O)(O)OP(=O)(O)OC[C@H]1O[C@@H](n2cnc3c(N)ncnc32)[C@H](O)[C@@H]1OP(=O)(O)O)C(O)C(=O)NCCC(=O)NCCS (stereo partly specified)
[1]
  max response: -9.49% (inactive)
[2]
  Potency: inactive
[3]
  Potency: inactive
[4]
  Potency: inactive

## C=C1c2c(Cl)ccc(O)c2C(O)=C2C(=O)[C@]3(O)C(O)=C(C(N)=O)C(=O)[C@@H](N(C)C)[C@@H]3[C@@H](O)[C@H]12
[1]
  max response: 2.94% (inactive)
[2]
  Potency: inactive
[3]
  Potency: inactive
[4]
  Potency: inactive

## CC(O)[C@@H]1NC(=O)[C@H](Cc2ccccc2)NC(=O)[C@H](C(C)O)NC(=O)[C@H](CCCCN)NC(=O)[C@H](Cc2c[nH]c3ccccc23)NC(=O)[C@H](Cc2ccccc2)NC(=O)[C@H](Cc2ccccc2)NC(=O)[C@H](CC(N)=O)NC(=O)[C@H](CCCCN)NC(=O)[C@@H](NC(=O)CNC(=O)[C@H](C)N)CSSC[C@@H](C(=O)O)NC(=O)[C@H](CO)NC1=O (stereo partly specified)
[1]
  max response: 1.43% (inactive)
[2]
  Potency: inactive
[3]
  Potency: inactive
[4]
  Potency: inactive

## CC[C@H](C)CCCCC(=O)N[C@@H](CCN)C(=O)N[C@H](C(=O)N[C@@H](CCN)C(=O)N[C@H]1CCNC(=O)[C@@H]([C@H](C)O)NC(=O)[C@H](CCN)NC(=O)[C@H](CCN)NC(=O)[C@H](CC(C)C)NC(=O)[C@@H](CC(C)C)NC(=O)[C@H](CCN)NC1=O)[C@@H](C)O (X2-[Dab]T[Dab][Dab][Dab][dL]L[Dab][Dab][dT]; lactam 4-C)
[1]
  max response: -2.93% (inactive)
[2]
  Potency: inactive
[3]
  Potency: inactive
[4]
  Potency: inactive

## COc1ccc(C(=O)/C(Br)=C\C(=O)O)cc1
[1]
  max response: 20.3% (inactive)
[2]
  Potency: inactive
[3]
  Potency: inactive

## CCN(CC)C(=S)S
[1]
  Potency: 6.31 µM (active)
[5]
  remaining parasite growth % (stronger effect = lower value): 87.7%
[6]
  activity, percent of control: 82.5%
[7]
  remaining proliferation (% of control), lower = more inhibition: 84.6%
[2]
  Potency: inactive
[3]
  Potency: inactive
[4]
  Potency: inactive

## OCCN1CCN(CC/C=C2/c3ccccc3Sc3ccc(Cl)cc32)CC1
[1]
  max response: -5.02% (inactive)
[2]
  Potency: inactive
[3]
  Potency: inactive

## CSc1nc2cc(Oc3cccc(Cl)c3Cl)c(Cl)cc2[nH]1
[1]
  max response: 0.358% (inactive)
[2]
  Potency: inactive
[3]
  Potency: inactive

## C[C@H]1[C@@H](OC(=O)CCC(=O)O)O[C@@H]2OC3(C)CC[C@H]4[C@H](C)CC[C@@H]1[C@@]24OO3
[5]
  remaining parasite growth % (stronger effect = lower value): -0.578%
[6]
  activity, percent of control: -0.204%
[7]
  remaining proliferation (% of control), lower = more inhibition: -0.191%
[2]
  Potency: inactive
[3]
  Potency: inactive
[4]
  Potency: 4.61 µM (active)

## CCN(CC)CCC(=O)N1c2ccccc2Sc2ccc(Cl)cc21
[1]
  max response: 2.51% (inactive)
[2]
  Potency: inactive
[3]
  Potency: inactive

## COc1ccc2nc(NC(=O)Nc3ccccc3)sc2c1
[1]
  max response: -0.997% (inactive)
[2]
  Potency: inactive
[3]
  Potency: inactive
